Assay in all cases: DAPPL (digital affinity profiling via proximity ligation, sequencing); 10 mM Tris-HCl pH 7.5, 50 mM NaCl, 1 mM DTT, 4% glycerol, room temperature, 30 min; GST-TFs on glutathione beads, 16-mer random dsDNA library, 0.1% formaldehyde crosslink after washing; high values mean tight binding
Holding throughout (conditions): protein: recombinant; tags: N-terminal GST; dsDNA, one strand shown

The target in experiment [1] is T1, ELK1 (Homo sapiens, UniProt P19419 1-428).
T1 sequence: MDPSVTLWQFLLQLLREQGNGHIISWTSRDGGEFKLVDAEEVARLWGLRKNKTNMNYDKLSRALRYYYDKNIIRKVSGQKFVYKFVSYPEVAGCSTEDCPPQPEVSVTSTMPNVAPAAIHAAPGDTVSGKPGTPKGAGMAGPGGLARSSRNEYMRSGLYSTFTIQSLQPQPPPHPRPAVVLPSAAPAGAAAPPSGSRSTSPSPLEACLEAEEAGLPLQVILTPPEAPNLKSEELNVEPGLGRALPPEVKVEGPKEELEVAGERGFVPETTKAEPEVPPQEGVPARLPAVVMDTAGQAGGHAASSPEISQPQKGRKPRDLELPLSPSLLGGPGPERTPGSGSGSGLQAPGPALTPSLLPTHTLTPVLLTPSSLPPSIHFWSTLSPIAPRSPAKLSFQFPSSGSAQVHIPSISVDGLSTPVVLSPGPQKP
The method in brief:
(§1)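 A tag-only sample was pooled with DNA-barcoded human transcription factors that had been expressed in yeast as GST fusions and captured on glutathione beads. The pools were incubated for 30 min at room temperature with 200 nmole of a random double-stranded 16-mer DNA library in Tris/NaCl/DTT/glycerol buffer, then washed, crosslinked with 0.1% formaldehyde, proximity-ligated (BsaI/T4 ligase, 1 h, 37 °C), PCR-amplified and sequenced on an Illumina NextSeq500. Binding signal is each hexamer's read frequency for a factor divided by its frequency for the tag-only sample.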

The target in experiment [2] is ELF1 (Homo sapiens, UniProt P32519 1-619). The method in brief: as §1
Sequence of ELF1 (P32519 whole entry): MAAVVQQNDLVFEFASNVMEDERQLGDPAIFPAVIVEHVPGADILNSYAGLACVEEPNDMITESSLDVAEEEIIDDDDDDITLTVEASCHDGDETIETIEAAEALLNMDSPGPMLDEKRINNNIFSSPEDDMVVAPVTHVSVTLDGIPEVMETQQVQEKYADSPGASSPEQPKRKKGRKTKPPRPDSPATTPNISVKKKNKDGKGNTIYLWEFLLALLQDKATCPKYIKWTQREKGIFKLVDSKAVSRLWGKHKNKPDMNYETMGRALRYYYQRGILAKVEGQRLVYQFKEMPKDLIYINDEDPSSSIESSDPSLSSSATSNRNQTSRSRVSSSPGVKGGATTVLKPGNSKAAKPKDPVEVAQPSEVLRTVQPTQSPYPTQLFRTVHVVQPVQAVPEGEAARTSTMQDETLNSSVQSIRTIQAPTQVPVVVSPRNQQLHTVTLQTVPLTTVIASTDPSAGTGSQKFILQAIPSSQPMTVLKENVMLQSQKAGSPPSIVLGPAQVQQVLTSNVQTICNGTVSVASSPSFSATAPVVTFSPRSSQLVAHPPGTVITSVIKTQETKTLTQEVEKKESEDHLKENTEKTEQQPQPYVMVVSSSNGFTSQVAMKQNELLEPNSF
Experiment [3] addresses T2, EHF (Homo sapiens, UniProt Q9NZC4 1-300).
T2 sequence: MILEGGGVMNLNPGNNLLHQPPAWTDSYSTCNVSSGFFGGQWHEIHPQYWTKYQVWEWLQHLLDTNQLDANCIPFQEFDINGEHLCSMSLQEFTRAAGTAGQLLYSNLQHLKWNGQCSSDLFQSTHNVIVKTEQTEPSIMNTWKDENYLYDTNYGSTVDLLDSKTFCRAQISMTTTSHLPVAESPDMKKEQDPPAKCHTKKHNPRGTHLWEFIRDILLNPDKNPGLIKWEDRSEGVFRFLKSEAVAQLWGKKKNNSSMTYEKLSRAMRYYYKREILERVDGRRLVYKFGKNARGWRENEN
The method in brief: as §1

Experiment [4] concerns the target SPIB (Homo sapiens, UniProt Q01892 1-262). The procedure, abridged:
as §1

Experiment [5] has as its target T3, ELK3 (Homo sapiens, UniProt P41970 1-407).
T3 sequence: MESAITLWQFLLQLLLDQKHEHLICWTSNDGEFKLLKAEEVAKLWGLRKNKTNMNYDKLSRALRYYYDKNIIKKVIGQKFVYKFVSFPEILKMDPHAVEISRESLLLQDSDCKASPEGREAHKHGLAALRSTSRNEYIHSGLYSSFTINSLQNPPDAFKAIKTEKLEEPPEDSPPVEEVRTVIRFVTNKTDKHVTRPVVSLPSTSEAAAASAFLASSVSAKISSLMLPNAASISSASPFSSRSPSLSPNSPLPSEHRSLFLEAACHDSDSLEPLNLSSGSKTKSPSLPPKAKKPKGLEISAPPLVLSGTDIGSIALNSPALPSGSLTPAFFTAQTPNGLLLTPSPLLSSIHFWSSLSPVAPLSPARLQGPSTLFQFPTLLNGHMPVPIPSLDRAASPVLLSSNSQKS
The method in brief:
as §1

The target of experiment [6] is ETV5 (Homo sapiens, UniProt P41161 1-510). The method in brief:
as §1

The target of experiment [7] is T4, SPIC (Homo sapiens, UniProt Q8N5J4 1-248).
T4 sequence: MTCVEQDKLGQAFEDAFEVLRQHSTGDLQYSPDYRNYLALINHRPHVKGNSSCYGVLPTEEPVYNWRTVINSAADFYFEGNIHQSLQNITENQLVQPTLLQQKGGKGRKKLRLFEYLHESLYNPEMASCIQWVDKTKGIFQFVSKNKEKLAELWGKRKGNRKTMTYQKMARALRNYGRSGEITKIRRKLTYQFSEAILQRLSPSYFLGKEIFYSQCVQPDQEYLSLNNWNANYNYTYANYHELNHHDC
The method in brief: as §1

Experiment [8] addresses ELF4 (Homo sapiens, UniProt Q99607 1-663). The procedure, abridged:
as §1

Experiment [9] addresses T5, ELK4 (Homo sapiens, UniProt P28324-2 1-405).
T5 sequence: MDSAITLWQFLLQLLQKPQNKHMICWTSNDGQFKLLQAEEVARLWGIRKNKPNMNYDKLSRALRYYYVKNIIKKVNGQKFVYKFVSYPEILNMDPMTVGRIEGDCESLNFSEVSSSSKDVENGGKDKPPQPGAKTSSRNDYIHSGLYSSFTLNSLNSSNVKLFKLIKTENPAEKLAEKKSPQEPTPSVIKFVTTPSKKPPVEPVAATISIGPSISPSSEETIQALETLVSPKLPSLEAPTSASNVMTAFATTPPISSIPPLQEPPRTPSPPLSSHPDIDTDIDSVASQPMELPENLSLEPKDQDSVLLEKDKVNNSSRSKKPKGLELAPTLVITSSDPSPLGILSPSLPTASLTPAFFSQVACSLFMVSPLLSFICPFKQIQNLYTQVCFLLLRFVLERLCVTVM
The procedure, abridged:
as §1

In experiment [10] the target is T6, ELF3 (Homo sapiens, UniProt P78545 1-371).
T6 sequence: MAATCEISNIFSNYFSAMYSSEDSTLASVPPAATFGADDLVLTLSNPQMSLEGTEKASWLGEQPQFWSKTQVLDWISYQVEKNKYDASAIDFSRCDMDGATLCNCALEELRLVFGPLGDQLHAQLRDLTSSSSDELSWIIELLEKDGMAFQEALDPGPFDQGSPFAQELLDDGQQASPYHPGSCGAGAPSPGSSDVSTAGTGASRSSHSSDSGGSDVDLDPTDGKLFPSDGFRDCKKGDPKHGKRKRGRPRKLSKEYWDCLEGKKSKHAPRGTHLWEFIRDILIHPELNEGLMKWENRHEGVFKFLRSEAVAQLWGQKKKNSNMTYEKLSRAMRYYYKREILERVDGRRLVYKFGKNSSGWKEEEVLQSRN
The method in brief: as §1

Experiment [11] deals with ETV1 (Homo sapiens, UniProt P50549 1-477). The method in brief:
as §1

In experiment [12] the target is T7, ERF (Homo sapiens, UniProt P50548 1-548).
T7 sequence: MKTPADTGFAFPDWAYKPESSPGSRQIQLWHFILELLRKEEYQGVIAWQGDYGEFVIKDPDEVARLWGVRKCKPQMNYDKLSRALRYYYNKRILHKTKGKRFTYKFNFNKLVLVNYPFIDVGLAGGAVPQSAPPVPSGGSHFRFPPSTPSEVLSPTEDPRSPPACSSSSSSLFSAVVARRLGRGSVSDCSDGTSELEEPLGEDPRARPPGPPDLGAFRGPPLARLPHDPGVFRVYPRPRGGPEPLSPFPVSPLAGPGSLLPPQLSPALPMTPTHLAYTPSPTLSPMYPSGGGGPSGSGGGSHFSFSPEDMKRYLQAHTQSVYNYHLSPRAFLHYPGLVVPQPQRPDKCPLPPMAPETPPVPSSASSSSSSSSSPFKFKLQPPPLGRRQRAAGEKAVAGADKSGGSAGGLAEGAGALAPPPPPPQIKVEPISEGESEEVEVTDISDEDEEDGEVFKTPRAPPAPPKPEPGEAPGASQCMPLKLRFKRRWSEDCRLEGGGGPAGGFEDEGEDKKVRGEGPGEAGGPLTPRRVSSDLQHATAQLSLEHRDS
The method in brief: as §1

For experiment [13], the target named is T8, ETV3L (Homo sapiens, UniProt Q6ZN32 1-361).
T8 sequence: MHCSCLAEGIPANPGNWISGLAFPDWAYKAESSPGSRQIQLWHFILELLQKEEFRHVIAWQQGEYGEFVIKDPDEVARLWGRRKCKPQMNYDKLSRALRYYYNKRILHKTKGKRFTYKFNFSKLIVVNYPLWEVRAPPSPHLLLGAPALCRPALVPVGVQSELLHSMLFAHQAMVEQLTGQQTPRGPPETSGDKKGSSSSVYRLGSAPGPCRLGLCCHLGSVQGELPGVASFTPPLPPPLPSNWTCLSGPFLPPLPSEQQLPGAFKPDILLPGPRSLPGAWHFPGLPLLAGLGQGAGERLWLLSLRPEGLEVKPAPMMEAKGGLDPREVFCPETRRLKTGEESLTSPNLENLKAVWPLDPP
The method in brief: as §1

For experiment [14], the target named is T9, ETS2 (Homo sapiens, UniProt P15036 1-469).
T9 sequence: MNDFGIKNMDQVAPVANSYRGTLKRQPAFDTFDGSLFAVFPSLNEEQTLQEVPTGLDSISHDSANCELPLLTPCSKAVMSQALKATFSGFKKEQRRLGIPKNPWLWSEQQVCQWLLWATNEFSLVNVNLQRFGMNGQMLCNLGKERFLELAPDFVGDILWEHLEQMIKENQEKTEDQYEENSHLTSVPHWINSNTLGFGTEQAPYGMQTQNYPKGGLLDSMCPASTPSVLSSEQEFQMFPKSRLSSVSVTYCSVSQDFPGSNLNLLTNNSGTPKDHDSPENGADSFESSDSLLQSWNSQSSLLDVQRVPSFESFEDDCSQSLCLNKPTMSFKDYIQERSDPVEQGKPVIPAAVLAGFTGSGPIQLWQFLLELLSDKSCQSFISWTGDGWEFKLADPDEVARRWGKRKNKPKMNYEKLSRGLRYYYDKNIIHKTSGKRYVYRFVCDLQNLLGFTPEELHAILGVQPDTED
The procedure, abridged: as §1

Experiment [15] has as its target T10, SPDEF (Homo sapiens, UniProt O95238 1-335).
T10 sequence: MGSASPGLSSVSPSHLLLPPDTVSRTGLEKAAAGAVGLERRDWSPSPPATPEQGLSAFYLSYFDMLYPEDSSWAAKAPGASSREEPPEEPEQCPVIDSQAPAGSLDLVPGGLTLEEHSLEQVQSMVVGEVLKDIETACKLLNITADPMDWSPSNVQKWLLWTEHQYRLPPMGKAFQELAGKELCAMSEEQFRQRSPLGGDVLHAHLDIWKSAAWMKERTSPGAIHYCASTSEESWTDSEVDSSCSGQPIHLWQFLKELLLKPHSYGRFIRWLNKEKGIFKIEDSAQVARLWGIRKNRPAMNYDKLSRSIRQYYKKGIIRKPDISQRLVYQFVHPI
The procedure, abridged:
as §1

In experiment [16] the target is T11, ETV7 (Homo sapiens, UniProt Q9Y603 1-341).
T11 sequence: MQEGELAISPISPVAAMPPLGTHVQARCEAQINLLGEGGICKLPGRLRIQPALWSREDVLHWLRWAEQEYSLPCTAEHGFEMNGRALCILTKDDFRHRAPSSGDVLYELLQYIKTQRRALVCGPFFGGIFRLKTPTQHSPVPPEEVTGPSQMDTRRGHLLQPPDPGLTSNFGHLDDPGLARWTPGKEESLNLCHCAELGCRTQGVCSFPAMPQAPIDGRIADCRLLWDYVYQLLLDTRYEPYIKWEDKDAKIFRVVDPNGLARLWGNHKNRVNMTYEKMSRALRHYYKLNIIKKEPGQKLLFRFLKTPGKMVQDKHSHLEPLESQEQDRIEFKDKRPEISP
The method in brief:
as §1

The target in experiment [17] is ETV6 (Homo sapiens, UniProt P41212 1-452). The method in brief:
as §1

Sequence of ETV1 (P50549 whole entry): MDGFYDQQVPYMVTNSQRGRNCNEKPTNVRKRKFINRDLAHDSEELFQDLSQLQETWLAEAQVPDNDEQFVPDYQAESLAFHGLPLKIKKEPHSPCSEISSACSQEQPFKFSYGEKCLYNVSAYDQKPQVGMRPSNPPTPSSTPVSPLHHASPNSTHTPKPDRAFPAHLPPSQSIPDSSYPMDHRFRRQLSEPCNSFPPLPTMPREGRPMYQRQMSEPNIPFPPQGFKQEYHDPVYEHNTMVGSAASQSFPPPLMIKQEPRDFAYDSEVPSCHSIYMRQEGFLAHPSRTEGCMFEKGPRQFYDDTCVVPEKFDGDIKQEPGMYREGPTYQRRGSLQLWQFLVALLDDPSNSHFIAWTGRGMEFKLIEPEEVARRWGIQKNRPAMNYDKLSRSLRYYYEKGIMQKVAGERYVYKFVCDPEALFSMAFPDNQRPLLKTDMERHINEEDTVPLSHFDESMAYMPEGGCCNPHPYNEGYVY
Sequence of ELF4 (Q99607 whole entry): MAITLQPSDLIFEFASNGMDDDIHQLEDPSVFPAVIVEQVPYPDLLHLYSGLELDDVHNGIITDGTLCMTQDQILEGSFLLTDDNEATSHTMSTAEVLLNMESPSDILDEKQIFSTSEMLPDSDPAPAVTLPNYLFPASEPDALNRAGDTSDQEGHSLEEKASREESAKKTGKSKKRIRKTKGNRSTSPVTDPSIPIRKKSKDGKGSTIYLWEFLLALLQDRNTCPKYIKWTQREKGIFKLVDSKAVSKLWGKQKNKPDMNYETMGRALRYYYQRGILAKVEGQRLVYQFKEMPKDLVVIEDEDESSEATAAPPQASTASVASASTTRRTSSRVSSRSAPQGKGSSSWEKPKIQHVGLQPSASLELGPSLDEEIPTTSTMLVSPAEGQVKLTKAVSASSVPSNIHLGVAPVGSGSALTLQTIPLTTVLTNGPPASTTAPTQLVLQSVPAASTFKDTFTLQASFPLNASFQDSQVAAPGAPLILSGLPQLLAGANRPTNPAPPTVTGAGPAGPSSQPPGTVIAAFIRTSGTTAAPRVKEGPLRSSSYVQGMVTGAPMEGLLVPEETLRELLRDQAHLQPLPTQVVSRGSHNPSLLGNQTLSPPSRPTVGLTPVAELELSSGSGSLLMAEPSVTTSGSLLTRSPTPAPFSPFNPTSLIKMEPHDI
Sequence of ETV6 (P41212 whole entry): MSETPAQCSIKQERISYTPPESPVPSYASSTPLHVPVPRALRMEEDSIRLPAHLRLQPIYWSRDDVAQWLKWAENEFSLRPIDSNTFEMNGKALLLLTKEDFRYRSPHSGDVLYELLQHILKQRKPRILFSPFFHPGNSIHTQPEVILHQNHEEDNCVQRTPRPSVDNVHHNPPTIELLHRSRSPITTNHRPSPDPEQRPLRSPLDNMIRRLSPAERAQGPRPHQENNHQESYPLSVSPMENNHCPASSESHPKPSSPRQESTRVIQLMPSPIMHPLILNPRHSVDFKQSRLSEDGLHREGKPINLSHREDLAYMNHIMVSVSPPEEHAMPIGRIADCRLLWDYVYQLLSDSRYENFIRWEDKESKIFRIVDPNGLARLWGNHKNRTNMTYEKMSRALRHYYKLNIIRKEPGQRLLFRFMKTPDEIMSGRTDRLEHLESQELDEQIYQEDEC
Sequence of SPIB (Q01892 whole entry): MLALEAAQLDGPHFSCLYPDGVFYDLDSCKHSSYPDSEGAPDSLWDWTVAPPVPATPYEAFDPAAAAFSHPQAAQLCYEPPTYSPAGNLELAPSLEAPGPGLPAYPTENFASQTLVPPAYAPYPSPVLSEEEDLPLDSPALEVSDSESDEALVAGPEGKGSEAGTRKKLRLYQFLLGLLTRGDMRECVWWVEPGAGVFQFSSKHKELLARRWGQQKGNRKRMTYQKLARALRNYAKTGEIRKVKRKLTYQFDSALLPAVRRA
Sequence of ETV5 (P41161 whole entry): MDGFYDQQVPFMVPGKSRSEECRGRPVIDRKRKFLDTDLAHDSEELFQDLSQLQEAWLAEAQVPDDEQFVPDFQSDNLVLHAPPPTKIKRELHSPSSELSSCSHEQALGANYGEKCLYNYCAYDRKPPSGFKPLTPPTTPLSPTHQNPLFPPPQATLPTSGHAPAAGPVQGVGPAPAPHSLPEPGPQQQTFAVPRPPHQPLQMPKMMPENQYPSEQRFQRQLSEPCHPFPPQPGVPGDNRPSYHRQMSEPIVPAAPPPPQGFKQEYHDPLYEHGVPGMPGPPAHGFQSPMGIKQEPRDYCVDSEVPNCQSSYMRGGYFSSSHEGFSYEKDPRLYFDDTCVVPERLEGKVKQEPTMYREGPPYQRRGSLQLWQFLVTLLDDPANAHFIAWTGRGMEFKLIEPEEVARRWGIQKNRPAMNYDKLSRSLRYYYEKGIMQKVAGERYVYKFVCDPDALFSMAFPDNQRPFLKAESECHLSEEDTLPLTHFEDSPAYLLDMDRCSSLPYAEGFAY

GTCTAT: the binding signal in experiment [1] is 1.04 fold enrichment (6-mer frequency, TF over GST control); in [2] it was 1.08 fold enrichment (6-mer frequency, TF over GST control); in experiment [3] it was 1.1 fold enrichment (6-mer frequency, TF over GST control); in [4], 1.01 fold enrichment (6-mer frequency, TF over GST control); in experiment [5], 1.04 fold enrichment (6-mer frequency, TF over GST control); in experiment [6], 1.07 fold enrichment (6-mer frequency, TF over GST control). The binding signal was 1.18 fold enrichment (6-mer frequency, TF over GST control) in experiment [7]; 1.11 fold enrichment (6-mer frequency, TF over GST control) in experiment [8]; 1 fold enrichment (6-mer frequency, TF over GST control) in experiment [9]; 1.12 fold enrichment (6-mer frequency, TF over GST control) in [10]; 1.04 fold enrichment (6-mer frequency, TF over GST control) in experiment [11]; 1.14 fold enrichment (6-mer frequency, TF over GST control) in experiment [12]. For the same sequence, the binding signal in experiment [13] is 1.05 fold enrichment (6-mer frequency, TF over GST control); in experiment [14] it was 1.01 fold enrichment (6-mer frequency, TF over GST control); in experiment [15], 1.08 fold enrichment (6-mer frequency, TF over GST control); in experiment [16] it was 1.07 fold enrichment (6-mer frequency, TF over GST control); in experiment [17], 1.03 fold enrichment (6-mer frequency, TF over GST control).
